# Reference: PubChem BioAssay (NCATS)
# Values joined by “and” are separate entries in the source; they are usually repeats but may differ in a detail not shown here. Identical values can stand only once. Inconclusive results are not listed. Where a call stands in place of a potency, no number is given. Active and inactive are the calls of the source. Unless noted, calls come from the whole dose curve; as a rule, active = well fitted curve in the direction sought with a large enough effect; inconclusive = small, poorly fitted or top-dose-only effect, or another doubt; inactive = no such curve, though single readings can be large; an effect the other way counts as inactive or inconclusive. Where a SMILES comes first, the peptide text is derived from it. The star is where a group is joined. AFC = O=c1cc(C(F)(F)F)c2ccc(N*)cc2o1
# Columns and labels:
# [1] = Primary qHTS for inhibitors of nuclear receptor binding SET domain protein 2 (NSD2) in an isogenic RCH-ACV NSD2 p.E1099K mutant (9B) (AID 1645876); note: nearly all actives have a fitted effect of over 70% in size; note: potency is the fitted concentration of half-maximal effect
# [2] = target: Cytochrome P450 2C9 (Homo sapiens) (UniProt P11712); experiment: Cytochrome P450 family 2 subfamily C member 9 (CYP2C9) small molecule antagonists: luciferase biochemical (cell-free) qHTS assay (AID 1645842; active = well fitted curve in the direction sought with a large enough effect in the repeat runs; an effect the other way counts as inactive or inconclusive; note: nearly all actives have a fitted effect of over 55% in size; note: potency is the fitted concentration of half-maximal effect)
# Sequence of Cytochrome P450 2C9 (Homo sapiens) (P11712 whole entry, looked up): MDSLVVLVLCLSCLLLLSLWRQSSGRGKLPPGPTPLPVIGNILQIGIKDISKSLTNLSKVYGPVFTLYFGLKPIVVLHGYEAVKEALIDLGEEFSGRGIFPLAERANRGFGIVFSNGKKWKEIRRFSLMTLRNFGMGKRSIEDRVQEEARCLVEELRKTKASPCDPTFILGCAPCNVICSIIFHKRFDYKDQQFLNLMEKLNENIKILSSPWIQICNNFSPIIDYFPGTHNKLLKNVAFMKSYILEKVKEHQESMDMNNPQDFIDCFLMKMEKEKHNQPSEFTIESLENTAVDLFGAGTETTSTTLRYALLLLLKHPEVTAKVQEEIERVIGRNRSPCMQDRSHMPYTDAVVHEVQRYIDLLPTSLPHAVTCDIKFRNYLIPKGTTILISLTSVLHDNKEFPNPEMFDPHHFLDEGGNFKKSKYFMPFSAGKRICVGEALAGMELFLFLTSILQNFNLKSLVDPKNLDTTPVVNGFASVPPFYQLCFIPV
# In short: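 Luminescence, after 20 min with luciferin detection reagent, reflected CYP2C9 turnover during a 1 h NADPH-driven reaction at 37C. Enzyme-substrate mix contained 0.4% bovine serum albumin and was preincubated with compound 10 min at room temperature.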
# [3] = Viability counterscreen for antagonist of constitutive androstane receptor (CAR) against the NCATS DSHEA and TCM libraries (AID 1794837);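 note: compound exposure lasted 24 h before viability reading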
# In short: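 Cells: HepG2 line carrying CYP2B6 reporter and hCAR, seeded and attached 5 h. Then pin-transferred test substances plus agonist CITCO at 48 uM final; 24 h incubation; fluorogenic viability reagent, 1 h.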
# [4] = target: Nuclear receptor subfamily 1 group I member 3 (Homo sapiens) (UniProt Q14994); experiment: Primary qHTS for agonist of constitutive androstane receptor (CAR) against the NCATS DSHEA and TCM libraries (AID 1794839);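 note: HepG2 cells expressing human CAR with a CYP2B6 reporter plus PK11195 antagonist; luciferase reporter luminescence read with ONE-Glo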
# Sequence of Nuclear receptor subfamily 1 group I member 3 (Homo sapiens) (Q14994 whole entry, looked up): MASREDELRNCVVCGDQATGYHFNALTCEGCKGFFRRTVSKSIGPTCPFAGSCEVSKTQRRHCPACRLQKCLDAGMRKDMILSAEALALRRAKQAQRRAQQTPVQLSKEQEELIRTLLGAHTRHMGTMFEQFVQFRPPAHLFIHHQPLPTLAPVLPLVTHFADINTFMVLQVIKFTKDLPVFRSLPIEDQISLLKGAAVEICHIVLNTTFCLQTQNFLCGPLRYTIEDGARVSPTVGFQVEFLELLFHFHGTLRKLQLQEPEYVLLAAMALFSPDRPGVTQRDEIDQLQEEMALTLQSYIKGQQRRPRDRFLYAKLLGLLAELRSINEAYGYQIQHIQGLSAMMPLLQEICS
# In short: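 qHTS, agonist mode: HepG2-CYP2B6-hCAR, 2,500 cells/well, 5 h attach; cpds + PK11195 0.75 µM final; 24 h, 37 °C, 5% CO2. Readouts: CellTiter-Fluor (405/540 nm), then ONE-Glo luminescence.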
# [5] = HepG2 viability counterscreen (readout 2: ATP content) against the NCATS DSHEA and TCM libraries (AID 1794840)
# In short: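 Same wells read twice: first fluorescence from cleaved GF-AFC substrate (25 uM final, 30 min, 37C) for live-cell protease, then CellTiter-Glo luminescence after 30 min at room temperature for ATP. HepG2 cells were exposed ~24 h to substances.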
# [6] = Primary qHTS for inhibitors of nuclear receptor binding SET domain protein 2 (NSD2) in an RCH-ACV wild type WT cells (2C) (AID 1645877); note: nearly all actives have a fitted effect of over 70% in size; note: potency is the fitted concentration of half-maximal effect
# [7] = target: Catechol O-methyltransferase (Homo sapiens) (UniProt P21964); experiment: Confirmatory Screen for Target Class Profiling of Small Molecule Inhibitors of Methyltransferases (AID 1745852; calls by dose curve; note: potency is the fitted concentration of half-maximal effect); settings: MTase-Glo luminescence, SAH detection, recombinant enzyme; measured here: COMT max response; stronger effect = lower value
# Sequence of Catechol O-methyltransferase (Homo sapiens) (P21964 whole entry, looked up): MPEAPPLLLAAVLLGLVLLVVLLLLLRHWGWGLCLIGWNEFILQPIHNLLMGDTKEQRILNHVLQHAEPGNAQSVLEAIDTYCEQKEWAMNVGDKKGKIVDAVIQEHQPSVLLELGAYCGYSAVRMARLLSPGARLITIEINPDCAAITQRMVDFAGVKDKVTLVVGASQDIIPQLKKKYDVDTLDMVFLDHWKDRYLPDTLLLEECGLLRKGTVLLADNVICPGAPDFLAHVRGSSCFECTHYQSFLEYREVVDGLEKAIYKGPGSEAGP
# [8] = target: Guanidinoacetate N-methyltransferase (Homo sapiens) (UniProt Q14353); experiment: as above; settings: activity change, negative = inhibition: at 57.3 µM (top of the series) unless noted
# [9] = target: Nicotinamide N-methyltransferase (Homo sapiens) (UniProt P40261); experiment: as above; settings: MTase-Glo luminescence, SAH detection, recombinant enzyme; measured here: NNMT max response; stronger effect = lower value
# Sequence of Nicotinamide N-methyltransferase (Homo sapiens) (P40261 whole entry, looked up): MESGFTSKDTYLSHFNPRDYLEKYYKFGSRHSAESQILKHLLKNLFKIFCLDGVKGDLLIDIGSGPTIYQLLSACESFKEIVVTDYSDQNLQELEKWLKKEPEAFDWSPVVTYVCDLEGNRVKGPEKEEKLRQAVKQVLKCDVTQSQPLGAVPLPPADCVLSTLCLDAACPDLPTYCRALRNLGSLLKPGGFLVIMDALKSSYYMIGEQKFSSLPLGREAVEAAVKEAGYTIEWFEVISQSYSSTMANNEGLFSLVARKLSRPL
# [10] = target: Phenylethanolamine N-methyltransferase (Homo sapiens) (UniProt P11086); experiment: as above; settings: MTase-Glo luminescence, SAH detection, recombinant enzyme; measured here: PNMT max response; stronger effect = lower value
# Sequence of Phenylethanolamine N-methyltransferase (Homo sapiens) (P11086 whole entry, looked up): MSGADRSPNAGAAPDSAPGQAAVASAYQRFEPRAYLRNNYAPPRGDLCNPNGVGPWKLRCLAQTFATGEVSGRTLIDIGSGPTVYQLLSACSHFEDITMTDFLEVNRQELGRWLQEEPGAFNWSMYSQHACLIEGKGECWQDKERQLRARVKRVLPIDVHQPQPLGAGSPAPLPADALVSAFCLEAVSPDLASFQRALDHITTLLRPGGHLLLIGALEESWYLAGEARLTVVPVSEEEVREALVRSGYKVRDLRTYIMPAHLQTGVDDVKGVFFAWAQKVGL
# [11] = target: N-terminal Xaa-Pro-Lys N-methyltransferase 1 (Homo sapiens) (UniProt Q9BV86); experiment: Confirmatory qHTS for Inhibitors of N-terminal methyltransferase 1 (NTMT1): MTaseGlo Assay (AID 1645874); note: nearly all actives have a fitted effect of over 65% in size; note: potency is the fitted concentration of half-maximal effect;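 for activity change, negative = inhibition: luminescence from SAH made as NTMT1 methylates SPKRIA peptide using SAM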
# Sequence of N-terminal Xaa-Pro-Lys N-methyltransferase 1 (Homo sapiens) (Q9BV86 whole entry, looked up): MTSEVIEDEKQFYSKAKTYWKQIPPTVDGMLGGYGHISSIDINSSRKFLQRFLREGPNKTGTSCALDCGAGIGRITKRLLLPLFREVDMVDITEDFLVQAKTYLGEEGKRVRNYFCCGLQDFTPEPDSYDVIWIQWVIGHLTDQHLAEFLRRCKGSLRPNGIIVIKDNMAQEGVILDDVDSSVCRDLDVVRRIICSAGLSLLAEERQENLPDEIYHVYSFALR
# In short: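 Compounds are incubated with 125 nM NTMT1 and 100 uM SAM for 15 min before the SPKRIA peptide (1 uM) starts a 30 min room-temperature methylation. SAH is measured by coupled luciferase luminescence and curves fitted to a Hill equation.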
# [12] = target: Rap guanine nucleotide exchange factor 3 (Homo sapiens) (UniProt O95398); experiment: Confirmatory qHTS for antagonist of cAMP-regulated guanine nucleotide exchange factor 3 (EPAC1) (AID 1645880); settings: EPAC1 Rap1B-BODIPY-GDP exchange, fluorescence; note: potency is the fitted concentration of half-maximal effect; nearly all actives have a fitted effect of over 55% in size
# Sequence of Rap guanine nucleotide exchange factor 3 (Homo sapiens) (O95398 whole entry, looked up): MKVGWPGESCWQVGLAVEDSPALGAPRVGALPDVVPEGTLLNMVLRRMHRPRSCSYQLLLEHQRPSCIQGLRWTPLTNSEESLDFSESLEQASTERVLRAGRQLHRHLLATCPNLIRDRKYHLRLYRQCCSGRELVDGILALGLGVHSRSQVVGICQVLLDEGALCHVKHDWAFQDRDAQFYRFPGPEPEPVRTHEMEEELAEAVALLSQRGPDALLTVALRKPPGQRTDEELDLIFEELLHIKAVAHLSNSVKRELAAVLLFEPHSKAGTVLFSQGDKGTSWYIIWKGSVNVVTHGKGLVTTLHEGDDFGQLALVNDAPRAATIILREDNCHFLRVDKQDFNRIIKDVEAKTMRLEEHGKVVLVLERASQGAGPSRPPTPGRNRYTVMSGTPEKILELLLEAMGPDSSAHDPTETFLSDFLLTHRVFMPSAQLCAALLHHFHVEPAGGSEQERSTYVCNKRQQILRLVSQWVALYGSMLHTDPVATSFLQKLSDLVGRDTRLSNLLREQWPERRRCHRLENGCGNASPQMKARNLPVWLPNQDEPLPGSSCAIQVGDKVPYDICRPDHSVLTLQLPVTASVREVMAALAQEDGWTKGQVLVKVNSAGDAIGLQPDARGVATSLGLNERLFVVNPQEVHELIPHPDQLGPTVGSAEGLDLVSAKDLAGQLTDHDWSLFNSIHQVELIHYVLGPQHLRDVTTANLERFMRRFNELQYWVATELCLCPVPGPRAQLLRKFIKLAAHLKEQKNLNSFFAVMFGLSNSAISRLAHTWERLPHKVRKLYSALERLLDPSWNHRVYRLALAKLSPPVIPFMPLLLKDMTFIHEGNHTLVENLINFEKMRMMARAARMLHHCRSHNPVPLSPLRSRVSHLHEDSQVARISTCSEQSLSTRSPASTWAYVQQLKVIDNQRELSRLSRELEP
# In short: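 Nucleotide exchange uses 100 nM EPAC1, 250 nM RAP1B-BODIPY-GDP and 50 uM GDP, with compounds in a concentration-titration series. After 5 min at room temperature, fluorescence (480 nm ex/540 nm em) is read every 5 min for 30 min. Data are normalized to control ATA and DMSO.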
# [13] = target: Rap guanine nucleotide exchange factor 3 (Homo sapiens) (UniProt O95398); experiment: Confirmatory qHTS for agonist of cAMP-regulated guanine nucleotide exchange factor 3 (EPAC1) (AID 1645881);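 note: EPAC1 catalysed release of BODIPY-GDP from Rap1B seen as fluorescence loss; nearly all actives have a fitted effect of over 75% in size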
# [14] = target: Rap guanine nucleotide exchange factor 4 (Homo sapiens) (UniProt Q8WZA2); experiment: Confirmatory qHTS for agonist of cAMP-regulated guanine nucleotide exchange factor 4 (EPAC2) (AID 1645884);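 note: nucleotide exchange releases bodipy-GDP from Rap1 and this lowers its fluorescence; nearly all actives have a fitted effect of over 65% in size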
# Sequence of Rap guanine nucleotide exchange factor 4 (Homo sapiens) (Q8WZA2 whole entry, looked up): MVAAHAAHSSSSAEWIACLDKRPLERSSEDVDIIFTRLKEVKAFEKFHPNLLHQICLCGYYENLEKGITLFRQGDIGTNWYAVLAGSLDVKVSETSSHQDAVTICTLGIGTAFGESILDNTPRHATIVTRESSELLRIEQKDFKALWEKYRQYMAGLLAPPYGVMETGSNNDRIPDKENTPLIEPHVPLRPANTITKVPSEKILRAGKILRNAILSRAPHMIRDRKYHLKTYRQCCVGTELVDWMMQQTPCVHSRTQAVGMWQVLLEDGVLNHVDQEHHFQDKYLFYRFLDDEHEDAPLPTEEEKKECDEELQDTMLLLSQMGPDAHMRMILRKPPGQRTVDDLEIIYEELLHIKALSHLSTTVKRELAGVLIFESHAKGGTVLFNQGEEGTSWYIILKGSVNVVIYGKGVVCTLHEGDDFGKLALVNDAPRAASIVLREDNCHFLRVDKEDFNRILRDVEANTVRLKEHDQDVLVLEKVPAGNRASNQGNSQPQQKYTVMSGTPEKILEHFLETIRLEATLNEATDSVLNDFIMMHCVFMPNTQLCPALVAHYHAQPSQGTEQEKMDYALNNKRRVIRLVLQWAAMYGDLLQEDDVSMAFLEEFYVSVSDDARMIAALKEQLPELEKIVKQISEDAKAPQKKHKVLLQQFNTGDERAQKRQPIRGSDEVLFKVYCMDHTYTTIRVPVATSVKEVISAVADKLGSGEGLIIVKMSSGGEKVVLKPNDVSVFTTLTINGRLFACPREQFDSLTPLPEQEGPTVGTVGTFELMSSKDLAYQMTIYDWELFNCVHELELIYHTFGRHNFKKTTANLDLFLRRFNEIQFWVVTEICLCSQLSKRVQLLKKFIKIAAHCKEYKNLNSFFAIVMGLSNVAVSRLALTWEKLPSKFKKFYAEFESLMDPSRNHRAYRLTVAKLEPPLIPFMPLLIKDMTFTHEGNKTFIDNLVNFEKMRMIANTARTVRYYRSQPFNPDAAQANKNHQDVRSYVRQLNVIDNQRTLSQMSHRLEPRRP
# [15] = target: Rap guanine nucleotide exchange factor 4 (Homo sapiens) (UniProt Q8WZA2); experiment: Confirmatory qHTS for antagonist of cAMP-regulated guanine nucleotide exchange factor 4 (EPAC2) (AID 1645885); note: potency is the fitted concentration of half-maximal effect; nearly all actives have a fitted effect of over 25% in size
# [16] = NCATS anti-infectives library activity on HEK293 viability as a counter-qHTS vs the C. elegans viability qHTS (AID 1745854)
# In short: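 HEK293 cells, 1500 per well, exposed 24 hr at 37C in 5% CO2 to compounds in a 1:5 titration, up to 41.7 uM final. Viability read as CellTiter-Glo luminescence after 10 min at room temperature.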
smiles,measurement,setting,value
CC/C=C\C[C@H]1C(=O)C=C[C@@H]1CCCCCCCC(=O)O,Potency,[1],inactive
Clc1ccc2c(c1)C1=NCCN1c1c(-c3noc(C4CC4)n3)ncn1-2,Potency,[1],inactive
CCCCCCCC(=O)O,Potency,[2],inactive
same,outcome,[3],inactive
same,outcome,[4],inactive
same,outcome,[5],inactive
CC(C)(C)NCC(O)COc1cccc2c1CCCC2=O (stereo not given),Potency,[2],inactive
same,Potency,[6],4.59 µM (active)
COc1cc(N2CCC(O)CC2)ccc1Nc1cc(Nc2ccccc2S(=O)(=O)C(C)C)c2cc[nH]c2n1,Potency,[2],6.61 µM (active)
same,Potency,[1],inactive
same,Potency,[6],inactive
same,activity,[7],2.25%
same,"activity change, negative = inhibition",[8],0%
same,activity,[9],-6.54%
same,activity,[10],0.382%
CC(C)(O)c1ccc2c(c1)C(=O)CC1[C@](C)(CO)CCC[C@]21C (stereo not given in full),Potency,[11],inactive
same,Potency,[1],inactive
same,Potency,[6],inactive
C=CC1(C)CC(OC(=O)C(=C)C(O)COC(C)=O)C(C(=C)C(=O)OC)C(O)C1C(=C)CO (stereo not given),Potency,[1],inactive
Cc1cn2c(N)c(Cl)cc(C(=O)NCC3CCN(CC(C)C)CC3)c2n1,Potency,[1],inactive
CCCCC(CC)COC(=O)CC(C(=O)OCC(CC)CCCC)S(=O)(=O)O (stereo not given),Potency,[2],inactive
same,Potency,[12],35.2 µM (active) and 9.93 µM (active)
same,outcome,[13],inactive
same,outcome,[14],inactive
same,Potency,[15],39.3 µM (active) and 31.2 µM (active)
same,outcome,[16],inactive
C/C(=C\CCC(C(=O)O)C1CCC2(C)C3=C(CCC12C)C1(C)CCC(=O)C(C)(C)C1CC3)C(=O)O (stereo not given),Potency,[1],inactive
C/C=C/C1=CC2=CC(=O)C(C)(O)C(OC(=O)c3c(C)cc(O)cc3O)C2CO1 (stereo not given),Potency,[1],inactive
C=CC(C)(CC/C=C(\C)CC/C=C(\C)CC(O)/C=C(\C)C(=O)O)O[C@@H]1O[C@H](CO)[C@@H](O)[C@H](O)[C@H]1O[C@@H]1O[C@H](CO)[C@@H](O)[C@H](O)[C@H]1O (stereo not given in full),Potency,[1],inactive
same,Potency,[6],inactive
CCN(CC)Cc1cc(Nc2ccnc3cc(Cl)ccc23)ccc1O,Potency,[2],inactive
same,outcome,[16],inactive
C=C(C)[C@@H]1CC[C@](C)(O)[C@@H](OC(=O)c2ccccc2)C1,Potency,[1],inactive
CC1=CC2(O)/C=C/C(C)(O)CC(O)/C=C/C(=O)OC23C(=O)NC(CC(C)C)C3C1C (stereo not given),Potency,[1],inactive
CC(=O)C1CCC2(C)C3=C(CCC12C)C1(C)CCC(=O)C(C)(C)C1CC3 (stereo not given),Potency,[1],inactive
Cc1ccc(Sc2cncc3sc(C(N)=O)cc23)cc1,Potency,[1],inactive
C[C@]12C=CC(=O)C=C1CC[C@@H]1[C@@H]2[C@@H](O)C[C@@]2(C)[C@H]1CC[C@]2(O)C(=O)COC(=O)CCC(=O)O,Potency,[2],inactive
same,Potency,[6],0.258 µM (active)
C[C@@H]1O[C@@H](O[C@H]2[C@H](OC(=O)C34CCC5(C)C(=CCC6C7(C)CC(O)C(O[C@@H]8O[C@H](C(=O)O)[C@@H](O)[C@H](O)[C@H]8O)C(C)(C(=O)O)C7CCC65C)C3CC(C)(C)CC4O)O[C@H](C)[C@@H](O)[C@@H]2O)[C@H](O)[C@@H](O[C@@H]2OC[C@](O)(CO)[C@H]2O[C@@H]2O[C@H](CO)[C@@H](O)[C@H](O)[C@H]2O)[C@H]1O (stereo not given in full),"activity change, negative = viability loss",[1],-24% [at 9.23 µM] (inactive)
CC(=O)N[C@@H](CC(C)C)C(=O)N[C@@H](CCC(=O)O)C(=O)N[C@@H](CCC(=O)O)C(=O)N[C@@H](CC(=O)O)C(=O)Nc1ccc2c(C(F)(F)F)cc(=O)oc2c1 (Ac-LEED-{AFC}),Potency,[11],inactive
same,Potency,[1],inactive
same,Potency,[6],inactive
COC(=O)C1C(CC(C)=O)C=CC(O)C12Oc1cc(C)cc(O)c1C2=O (stereo not given),Potency,[1],inactive
C=Cc1cc(O)cc2nc(-c3ccc(O)c(F)c3)oc12,Potency,[11],44.7 µM (active)
same,activity,[7],-54.6%
same,Potency,[8],30.4 µM (active)
same,activity,[9],-36%
same,activity,[10],-50.4%
CCOC(=O)Nc1nc2ccccc2[nH]1,Potency,[1],inactive
CC1(C)CCCC2(C)C1C(O)C=C(CO)C2(O)C(=O)O (stereo not given),Potency,[1],inactive
same,Potency,[6],inactive
CC(=O)NC(C(=O)OC1CCC(C)(C)C2CC=C3C(=O)OCC3(O)C12C)C(C)C (stereo not given),Potency,[1],inactive
NS(=O)(=O)OC[C@@H]1C[C@@H](n2ccc3c(N[C@H]4CCc5ccccc54)ncnc32)C[C@@H]1O,Potency,[2],21.3 µM (active)
same,Potency,[1],325 nM (active) and 409 nM (active) and 525 nM (active)
same,Potency,[6],365 nM (active) and 515 nM (active) and 525 nM (active)
same,activity,[7],-6.43% and -2.13%
same,"activity change, negative = inhibition",[8],-2.34% and 2.95%
same,activity,[9],-12% and -2.45%
same,activity,[10],-79.3% and -73.9%
same,outcome,[16],inactive
Clc1ccc(CN[C@H]2CCN(c3ncc(Br)cn3)C2)c(Cl)c1,Potency,[2],8.49 µM (active)
same,Potency,[6],inactive
COc1c(C(CC(C)C)OC(C)=O)ccc(Oc2c(O)cc(C)cc2/C=C/C(C)=O)c1C(=O)O (stereo not given),Potency,[1],inactive
Cc1c(C)c2c(c(C)c1O)CC[C@@](C)(CCC[C@H](C)CCC[C@H](C)CCCC(C)C)O2,Potency,[2],inactive
same,outcome,[5],inactive
C[C@@H]1O[C@@H](O[C@H]2[C@H](O[C@H]3CO[C@@H](O[C@H]4CC[C@@]5(C)C(CC[C@]6(C)C5CC[C@]57OC[C@@]8(CC[C@](C)(CO)CC85)[C@H](O)C[C@]76C)C4(C)C)[C@H](O[C@@H]4O[C@H](CO)[C@@H](O)[C@H](O)[C@H]4O)[C@H]3O)O[C@H](CO)[C@@H](O)[C@@H]2O)[C@H](O)[C@H](O)[C@H]1O (stereo not given in full),outcome,[1],inactive [at 9.23 µM]
same,outcome,[6],inactive [at 9.23 µM]
CC(=O)OC[C@]1(O)[C@H]2[C@H](OC(=O)CC(C)C)OC=C(CO[C@@H]3O[C@H](CO)[C@@H](O)[C@H](O)[C@H]3O)[C@H]2C[C@@H]1O,Potency,[1],inactive
CC(/C=C/C1(O)C2(C)COC1(C)CC(=O)C2)O[C@@H]1O[C@H](CO)[C@@H](O)[C@H](O)[C@H]1O (stereo not given in full),Potency,[1],inactive
same,Potency,[6],inactive
